A selection: hits, their analogues and other compounds. The true share with any hit is near 8%.
KB-3-1 tox: kills parental KB-3-1 adenocarcinoma cells; KB-3-1 viability, CellTiter-Glo ATP luminescence, 72 h; Potency, µM (series often up to 46.1 µM), usual class: cytotoxic; 400,000 tested, 1.4% active; AID 1347075; also: nearly all actives have a fitted effect of over 60% in size
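Viability of parental KB-3-1 cells, measured by CellTiter-Glo luminescence, followed a 72 h incubation at 37 °C with pinned compounds in phenol-red-free DMEM containing 10% FBS.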
HT1080 IDH1KD tx: kills HT-1080 cells with IDH1 knockdown; Potency, µM (titrated, usually from 46.1 µM), usual class: cytotoxic; 360,000 tested, 2% active; AID 686971; HT-1080 IDH1 knockdown viability, ATP luminescence, 48 h
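% activity derives from luminescence (CellTiter-Glo), normalised to DMSO and no-cell wells. HT-1080-IDH1KD cells, 750/well, had 48 h compound exposure at 37 °C.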
SW480 rerep: induces DNA re-replication in SW480 colon adenocarcinoma cells; 340,000 tested, 1.8% active; Potency, µM (series often up to 46.1 µM), hits mostly activators; SW480 DNA re-replication, Hoechst DNA content imaging, 48 h; also: nearly all actives have a fitted effect of over 55% in size
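Cells (250 per well) received 23 nL compound or DMSO by pin tool and were kept 48 hr at 37 C, 5% CO2. Nuclei were then stained with Hoechst for 40 min and scanned for DNA content.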
KB-V1 MDR tox: kills drug-selected multidrug resistant KB-V1 cells | KB-V1 MDR cells viability, CellTiter-Glo, 72 h | Potency, µM (top dose mostly 46.1 µM), most hits filed as cytotoxic | 400,000 tested, 3.4% active | AID 1347076; also: nearly all actives have a fitted effect of over 60% in size
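KB-V1 MDR subline cells in DMEM (phenol-red free, 10% FBS) exposed to compounds in qHTS concentration series for 72 h at 37 degrees C. Viability read by CellTiter-Glo luminescence; concentration-effect curves fitted after normalization and correction.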
MCF10A rerep: DNA re-replication induction in MCF 10a cells | Potency, µM (series often up to 46.1 µM), hits mostly activators | 350,000 tested, 2.9% active | AID 624296 | MCF 10A DNA re-replication, Hoechst nuclear intensity, 48 h; also: nearly all actives have a fitted effect of over 50% in size
HT1080NT lethal: kills 2HG-producing HT-1080-NT fibrosarcoma cells; AID 686970; HT-1080-NT fibrosarcoma viability, CellTiter-Glo ATP luminescence, 48 h; 360,000 tested, 1.6% active; Potency, µM (doses to about 46.1 µM), hits mostly cytotoxic;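 also: NT is the 2HG producing partner of a matched IDH1 knockdown line; nearly all actives have a fitted effect of over 55% in size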
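A 48-hour cytotoxicity screen used HT-1080-NT cells plated 2 hours before compound delivery. ATP-based CellTiter-Glo luminescence measured viability, normalized to DMSO and no-cell controls.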
Hits are given with their value; i = inactive; ? = inconclusive; nt = no result given; [ ] = remark or other dose. Calls follow the shape of the dose curve; as a rule, active = well fitted curve in the direction sought with a large enough effect; inconclusive = small, poorly fitted or top-dose-only effect, or another doubt; inactive = no such curve, though single readings can be large; an effect the other way counts as inactive or inconclusive.

SMILES	KB-3-1 tox	HT1080 IDH1KD tx	SW480 rerep	KB-V1 MDR tox	MCF10A rerep	HT1080NT lethal
CCOC(=O)c1sc2ccccc2c1S(=O)(=O)N1CCN(c2cccc(C)c2C)CC1	i	nt	nt	i	nt	nt
CCOc1ccc(-c2oc3cc(Cl)ccc3c(=O)c2O)cc1OC	i	nt	nt	?	nt	nt
O=C(c1ccncc1)c1ccc(N2CCN(C3CC(=O)N(Cc4cccs4)C3=O)CC2)cc1 (centres undefined)	?	i	i	i	i	12µM
COc1ccc(/C=C/C(=O)NCCc2ccc(OC)c(OC)c2)cc1	i	i	i	i	i	i
COC(=O)C(=Cc1ccccc1[N+](=O)[O-])C(=O)OC	i	i	?	i	23µM	?
Cc1cccc(NS(=O)(=O)c2ccc(NC(=O)N3CCCC3)cc2)c1	?	nt	nt	i	nt	nt
COC(=O)[C@@]1(Cc2ccc(F)cc2)[C@H]2c3cc(C(=O)N(C)C)n(CCO)c3C[C@H]2CN1C(=O)c1ccccc1	i	i	nt	i	nt	i
COC(=O)CC1COc2ccccc2N1S(=O)(=O)c1ccc(Br)cc1 (centres undefined)	i	i	10µM	?	i	i
CC(=O)n1cc(/C=N/NC(N)=S)c2ccccc21	?	i	i	5.17µM	i	i
CCCN(Cc1cccs1)C(=O)Nc1cc(C)ccc1OC	i	nt	nt	i	nt	nt
Cc1ccc(C(=O)NC2c3ccccc3-c3ccccc32)cc1	6.5µM	2.6µM	13µM	5.2µM	i	?
O=C(Nc1cc2c(cc1Cl)OCCCO2)c1ccc(F)cc1	i	i	i	16µM	i	i
COc1ccc(C(=O)NCCCNC(=O)c2cccnc2)cc1Br	i	10µM	i	i	i	?
CCC(Sc1nnc(-c2ccc(F)cc2)c(-c2ccc(F)cc2)n1)C(=O)NC1CCCC1 (centres undefined)	i	nt	nt	i	nt	nt
Cc1ccc(Cl)c(OCC(=O)Nc2ccccc2N2CCCCC2)c1	i	i	3.7µM	i	?	i
O=C(NCC(=O)N1CCN(S(=O)(=O)c2ccc3c(c2)OCCO3)CC1)c1ccccc1F	i	i	i	i	i	i
COc1ccc(-c2oc3ncn4nc(Cc5ccccc5)nc4c3c2-c2ccc(OC)cc2)cc1	i	i	i	3.66µM	i	i
CC1=Nn2c(nnc2-c2cc(-c3ccccc3)n[nH]2)SC1	i	i	i	i	i	i
CCCN(CC(=O)Nc1ccccc1C)C(=O)C1CCN(c2ncnc3sc(C)c(C)c23)CC1	i	i	i	21µM	?	i
COc1cccc(CNC(=O)CCc2c(C)nc3c(c(C)nn3-c3ccc(C)c(C)c3)c2C)c1	i	nt	nt	?	nt	nt
O=[N+]([O-])c1ccc2c(c1)c1ccccc1n2CCO	?	?	?	8.2µM	?	?
COc1ccc(CCNC(=O)C2CCN(Cc3nc(-c4ccccc4F)oc3C)CC2)cc1OC	i	i	i	16µM	i	i
Cc1[nH]c2ccccc2c1C(=O)COC(=O)c1ccccc1SCC(=O)N1CCCC1	i	nt	nt	i	nt	nt
O=C(N/N=C/c1ccccc1)NC1CCCCC1	i	i	i	16µM	i	i
Cc1noc(C)c1COc1ccc(C(=O)N2CCC(C)CC2)cc1	i	i	i	23.1µM	i	i
SMILES	KB-3-1 tox	HT1080 IDH1KD tx	SW480 rerep	KB-V1 MDR tox	MCF10A rerep	HT1080NT lethal
O=C(NCC(c1cccs1)N1CCOCC1)c1cn(-c2ccccc2)nc1-c1ccccc1 (centres undefined)	i	i	i	23.1µM	i	i
CCOc1ccc(CCNC(=O)c2[nH]c3cc(OC)ccc3c2Sc2ccccc2)cc1OCC	i	nt	nt	i	nt	nt
CCOC(=O)c1c(S(=O)(=O)N2CCC(C(=O)Nc3cccc(C#N)c3)CC2)c(C)n(C)c1C	i	nt	nt	i	nt	nt
O=C1CCCCC(=O)N(c2ccccc2)c2ccccc21	i	i	i	18µM	i	i
CC1CCc2nc3ncn(CC(=O)Nc4cccc(C#N)c4)c(=O)c3cc2C1 (centres undefined)	i	nt	nt	?	nt	nt
CC(C)OCCCn1c(=N)c(S(=O)(=O)c2ccccc2)cc2c(=O)n3ccccc3nc21	i	i	i	i	?	i
Cc1ccc(-c2ccc(/C=N/NC(N)=S)o2)cc1	i	i	i	?	?	i
Cc1ccc(C(=O)COC(=O)c2cn3ccccc3n2)cc1	i	i	i	?	0.58µM	i
Cc1ccc(-c2nnc(Nc3ccccc3)c3ccccc23)cc1S(=O)(=O)N1CCN(C)CC1	i	nt	nt	i	nt	nt
CCc1cccc(CC)c1NC(=O)C1CN(S(=O)(=O)c2ccccc2)CCN1S(=O)(=O)c1ccccc1 (centres undefined)	i	i	i	i	i	i
CCCCN(CC)c1nc(N)c2c(N)nc(OCC)cc2c1C#N	i	i	?	i	23µM	i
Cc1ccc(C(=O)NCCc2cccc(Cl)c2)cc1[N+](=O)[O-]	i	i	i	16.4µM	i	i
COC(=O)c1cccc(S(=O)(=O)N(Cc2ccco2)Cc2cc3cc(OC)ccc3[nH]c2=O)c1	i	i	i	16.4µM	?	i
CCn1nc(NC(=O)C(C)C)c2cc3cccc(C)c3nc21	i	i	8.2µM	i	?	i
CC1CCC(NC(=O)CN(C)CC(=O)Nc2ccc(F)cc2)CC1 (centres undefined)	i	i	i	23.1µM	i	i
CC1=C(C(=O)N2CCCCCC2)CC(CC(=O)NCc2cccs2)C(=O)N1CCC1=CCCCC1 (centres undefined)	i	i	nt	?	nt	i
O=C(NC(c1ccc(Cl)cc1)c1cnccn1)C1CCN(CCOc2ccc(F)cc2)CC1 (centres undefined)	i	?	nt	i	nt	?
COc1ccc(NC(=O)Nc2nnc(N3CCCC3)s2)cc1	i	nt	nt	?	nt	nt
Cn1c(SCc2ccon2)nc2ccccc2c1=O	i	i	14.6µM	i	8.2µM	i
CCc1cc2ccc(C)cc2nc1SCC(=O)N1CCN(C(=O)c2ccco2)CC1	i	i	?	5.17µM	?	i
Cc1cc(C)c2nc(N(CCCN(C)C)C(=O)c3ccc4c(c3)OCCO4)sc2c1	?	?	?	26µM	18µM	12µM
Cc1cccn2c(=O)c3cc(C(=O)NC4CCCC4)c(=N)n(C4CCCC4)c3nc12	?	?	7.1µM	?	3.5µM	?

Compound activity as filed in PubChem BioAssay.
